High-throughput results (PubChem BioAssay)
A selection: hits, their analogues and other compounds. The true share with any hit is near 31%.
PLAP act: PLAP enzyme activators, biochemical, luminescence, HTS | Alkaline phosphatase, placental type (Homo sapiens), P05187 | purified PLAP enzyme, luminescent substrate read-out; hits give high values | activation fold at 20 µM | 96,000 compounds, 1.2% hits | AID 696, 2007; in the data active = activation fold above about 2
Target sequence (P05187 whole entry, looked up): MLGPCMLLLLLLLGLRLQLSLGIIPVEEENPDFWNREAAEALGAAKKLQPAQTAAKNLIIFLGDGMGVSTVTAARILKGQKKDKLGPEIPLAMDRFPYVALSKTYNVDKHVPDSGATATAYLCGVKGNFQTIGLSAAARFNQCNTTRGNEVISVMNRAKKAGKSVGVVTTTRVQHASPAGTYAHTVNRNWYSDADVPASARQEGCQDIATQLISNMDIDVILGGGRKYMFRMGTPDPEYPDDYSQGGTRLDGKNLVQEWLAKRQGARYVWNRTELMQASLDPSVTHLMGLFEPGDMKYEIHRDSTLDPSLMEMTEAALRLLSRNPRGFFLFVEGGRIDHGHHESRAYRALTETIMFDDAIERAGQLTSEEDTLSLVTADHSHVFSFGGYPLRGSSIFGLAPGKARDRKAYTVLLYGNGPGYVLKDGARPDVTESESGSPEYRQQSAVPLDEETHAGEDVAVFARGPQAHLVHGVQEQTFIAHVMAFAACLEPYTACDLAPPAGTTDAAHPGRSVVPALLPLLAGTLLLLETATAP
CYP2C9 activ: human CYP2C9 activators, primary screen, biochemical, luminescence; Cytochrome P450 2C9 (Homo sapiens), P11712; recombinant CYP2C9, luciferin-H conversion; hits give high values; factor 1 = untreated enzyme, 0 = blocked; activation factor at 5 µM; 96,000 compounds, 1.4% hits;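 active = activation factor of 2 or more for CYP2C9 at a 5 µM dose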
CYP2C19 act: human CYP2C19 activators, primary screen, biochemical, luminescence | Cytochrome P450 2C19 (Homo sapiens), P33261 | recombinant CYP2C19, luciferin-H EGE luminescence; hits give high values; 0 = fully inhibited enzyme, 1 = untreated enzyme | activation factor at 5 µM | 96,000 tested, under 10 active;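 active = activation factor of at least 2 at 5 µM in the primary screen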
CYP2C19 inhib: blockers of cytochrome P450 2C19 activity – biochemical, luminescence, ADME assay, primary screen; CYP2C19 Supersomes, luciferin-H EGE luminescence, 30 min; P33261; inhibition, % at 5 µM; 96,000 compounds, 21% hits;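 active = CYP2C19 inhibition above a set limit at 5 µM in the primary screen, cut at about 50% in these data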
CYP2C9 inhib: blockers of cytochrome P450 2C9 activity – biochemical, luminescence, ADME assay, primary screen; P11712; CYP2C9 Supersomes, luciferin-H conversion; inhibition, % at 5 µM; 96,000 compounds, 20% hits; AID 777, 2007;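 active = blocking of liver enzyme CYP2C9 beyond about 50% at 5 µM, limit read from the data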
Of the large screens only hits and unclear results are named; the others gave an inactive call.

COc1cc(OC)c(OC)cc1CN1CCN(S(=O)(=O)c2ccc(F)cc2)CC1	none
Cc1ccn2cc(-c3ccc(S(=O)(=O)N4CCOCC4)cc3)nc2c1	none
CCOC(=O)c1c(-c2ccc(F)cc2)cn2ccccc12	none
CCCNC(=O)CN(CCc1ccccc1)S(C)(=O)=O	CYP2C19 inhib 76
COc1cc(C2c3c(-c4cc(C)cc(C)c4O)n[nH]c3C(=O)N2CCCO)cc(OC)c1OC (stereo not drawn)	PLAP act 2.1
Nc1cccc(-c2nc3ccc(N)cc3s2)c1	CYP2C19 inhib 80, CYP2C9 inhib 58
CCOc1ccc(-c2nc(CSCC(=O)NC3CCCc4ccccc43)c(C)o2)cc1 (stereo not drawn)	CYP2C19 inhib 65.2
COc1ccc(OCc2nn3c(-c4ccccn4)nnc3s2)cc1	none
COc1ccc(-n2c(=S)[nH]c3cc(C(=O)NCCCN4CCCC4=O)ccc3c2=O)c(OC)c1	none
CC(=O)c1c(C)[nH]c(C(=O)N2CCN(c3ccc(F)cc3)CC2)c1C	CYP2C19 inhib 71.1
Cn1nnnc1SCCNCc1ccc(Cl)cc1	CYP2C19 inhib 84.5
O=C(c1ccc2ccccc2c1)N1CCN(c2ccc(O)cc2)CC1	CYP2C19 inhib 62
CNC(=O)c1ccc(-c2ccccc2)s1	none
CN(C)c1ncc(S(=O)(=O)c2ccc(Cl)cc2)c(-c2ccc(Cl)cc2Cl)n1	CYP2C19 inhib 81.1
CS(=O)(=O)N(CC(=O)O)c1ccc2c(c1)OCO2	none
Cc1ccc(C)c(NS(=O)(=O)c2cc(C(=O)Nc3ccccc3-c3ccccc3)ccc2Cl)c1	CYP2C19 inhib 79, CYP2C9 inhib 70
Cc1cccc(N2C(=O)N(c3ccccc3C)C3CS(=O)(=O)CC32)c1 (stereo not drawn)	none
O=C(C1CC1)N1CCC(C(O)(c2ccccc2)c2ccccc2)CC1	CYP2C19 inhib 90, CYP2C9 inhib 61
COc1ccc(C(=O)Nc2ccc3oc(Cc4ccc(Cl)cc4)nc3c2)cc1OC	none
COc1ccc(C(=O)Nc2cc3c(cc2C#N)OCO3)cc1S(=O)(=O)NCc1ccco1	none
O=c1[nH]c(SCc2n[nH]c(=S)n2-c2ccccc2)nc2ccccc12	CYP2C19 inhib 73, CYP2C9 inhib 80
COc1ccccc1N1CCN(C(=O)c2cc3c(=O)n(C)c4ccccc4c3n2C)CC1	CYP2C19 inhib 89, CYP2C9 inhib 61
COC(=O)[C@H](CCSC)NC(=O)NCCC1=CCCCC1	none
COc1cc2nc(SCc3ccc(F)cc3)n(Cc3cccs3)c(=N)c2cc1OC	CYP2C9 inhib 55
Cc1ccc(-c2noc(C3CCCN(S(=O)(=O)c4ccc(S(=O)(=O)N(C)C)cc4)C3)n2)o1 (stereo not drawn)	CYP2C9 inhib 82.0
Cc1ccc(-c2nn(-c3ccccc3)cc2CN(Cc2ccccc2)C(=O)c2ccco2)o1	CYP2C9 inhib 69.5
CN1C(=O)C2(c3ccccc31)C1CCCC=C1C(C#N)=C(N)C2(C#N)C#N (stereo not drawn)	none
Cc1onc(-c2ccccc2)c1C(=O)NCC1COc2ccccc2O1 (stereo not drawn)	CYP2C19 inhib 79
Cc1ccc(C(=O)NCCNc2ccc(Cl)cc2[N+](=O)[O-])o1	CYP2C9 inhib 55
CC1=Nn2c(nc(-c3ccccc3)c2-c2ccccc2)NC(=O)C1Br (stereo not drawn)	none
O=C(NCCc1c[nH]c2ccccc12)Nc1ccccc1	CYP2C19 inhib 91
C/C(N)=C(/C#N)C(=O)CSc1nnnn1-c1ccc(C)cc1C	CYP2C19 inhib 100.4
COc1ccc(OC)c(C2C(C#N)=C(N)Oc3cc(N)ccc32)c1 (stereo not drawn)	CYP2C19 inhib 94, CYP2C9 inhib 92
Cc1ccccc1NC(=O)Nc1ccccc1C(=O)NCc1ccccc1	CYP2C9 inhib 58.7
Clc1ccc(OCc2nn3c(-c4ccccc4)nnc3s2)c(Cl)c1	none
Cn1c(=O)c2c(=O)cc(NNC(=O)C(C)(C)C)[nH]c2n(C)c1=O	none
c1ccc(-n2nnc3cnccc32)cc1	none
COc1ccc(-c2noc(CCCOc3ccc(Cl)cc3Cl)n2)cc1	none
Cc1onc(-c2ccccc2)c1C(=O)NCc1ccc2c(c1)OCO2	CYP2C19 inhib 92, CYP2C9 inhib 57
CCCn1c(=O)c(C(=O)Nc2c(C)n(C)n(-c3ccccc3)c2=O)c(O)c2ccccc21	none
COC(=O)COc1ccc2c(-c3ccc(OC)cc3)cc(=O)oc2c1	CYP2C19 inhib 51.7
N=c1sccn1CC(=O)NCCc1ccc(Cl)cc1Cl	none
Fc1ccc2nc3n(c2c1F)CCCCCC3	none
CCOc1ccc(C2N(c3ccc(OC)cc3)C(=O)C3CCCN32)cc1OC (stereo not drawn)	none
CC(=O)c1c(C)[nH]c(C(=O)OCCCCN2C(=O)c3ccccc3C2=O)c1C	CYP2C9 inhib 70.3
COc1ccc(S(=O)(=O)N(C)CC(=O)N2CCC(C)CC2)cc1Cl	CYP2C9 activ 2.5
O=C(CCn1c(=O)c2ccccc2n(CC(=O)NC2CCCC2)c1=O)NCc1ccco1	CYP2C9 inhib 54
CCOC(=O)C1C(=O)NC(c2ccccc2)=NC1c1ccc(Cl)cc1 (stereo not drawn)	CYP2C19 inhib 57
O=C(Nc1ccc2c(c1)OCO2)c1ccncc1	CYP2C19 inhib 53.1
Fc1cccc(Cl)c1CSc1nnnn1-c1ccc2c(c1)OCO2	CYP2C19 inhib 92.0
O=C(NC1CCN(C(=O)Nc2cccc(F)c2)CC1)C1CCCCC1	none
Cc1onc(-c2c(F)cccc2Cl)c1C(=O)OCC(=O)Nc1c(C)n(C)n(-c2ccccc2)c1=O	none
CC1CN(CCCCOc2ccc(C(C)C)cc2)CC(C)O1 (stereo not drawn)	none
CCOc1ccc(-n2c(=S)sc3c(=O)[nH]c(SCC(=O)NC(C)CC)nc32)cc1 (stereo not drawn)	CYP2C9 inhib 78
COc1ccc(S(=O)(=O)N(CC(=O)N2CCN(C)CC2)c2ccccc2)cc1OC	none
O=C(NCc1ccc2c(c1)OCO2)C1CCCN1C(=O)Nc1cccc(Cl)c1 (stereo not drawn)	none
O=C(CSc1ncccn1)N1CCN(C(c2ccccc2)c2ccccc2)CC1	none
CC(C)N1C(=O)C2C(c3ccccc3O)NC(C)(C(=O)O)C2C1=O (stereo not drawn)	none
Cc1nn(-c2cc(N3CCOCC3)ccc2[N+](=O)[O-])c(=O)c2ccccc12	none
CCn1cc(SCC(=O)N2CCc3ccccc32)c2ccccc21	CYP2C19 inhib 61, CYP2C9 inhib 60
O=C(Nc1ccc2c(c1)OCCO2)C1CCCN(S(=O)(=O)c2cnc[nH]2)C1 (stereo not drawn)	CYP2C9 inhib 62
Cc1cc(C(=O)OCC(=O)N2CCCC2)c2ccccc2n1	none
